TIM10 inh: growth inhibitors of TIM10 yeast strain; inhibition, % at 10 µM; AID 463195; 1.4% of 330,000 active; S. cerevisiae TIM10 strain growth, BacTiter-Glo luminescence, 24 h;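 active = inhibition of 40% or more at the single tested concentration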;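 note: wild-type TIM10 isogenic control strain grown at permissive 25 °C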
NALP1 inh: NALP1 inhibition | S. cerevisiae NALP1/ASC/caspase-1 growth, X-gal OD620, 72 h | inhibition, % at 10 µM | 0.61% of 280,000 active | AID 2071; in the data active = inhibition mostly above about 24%, no sharp cut-off; inactive = mostly below about 32%
NLRP3 yeast inh: blocks the NALP3 inflammasome reconstituted in yeast. Yeast reconstituted NLRP3/ASC/caspase-1, beta-gal luminescence, 24 h. inhibition, % at 10 µM. 0.39% of 330,000 active;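 active = inhibition of 50% or more; inactive = inhibition below 50%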
tim23-1 inh: tim23-1 yeast growth inhibition; S. cerevisiae tim23-1 growth, BacTiter-Glo luminescence, 24 h; inhibition, % at 20 µM; 1.3% of 330,000 active;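 active = growth inhibition of the mutant yeast at or above 50%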;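 note: temperature-sensitive mutant grown at 25 °C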
tim10-1 inh: tim10-1 yeast growth inhibition. inhibition, % at 20 µM. 2.2% of 330,000 active. S. cerevisiae tim10-1 ts strain growth, BacTiter-Glo, 24 h. AID 463190;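 active = inhibition of at least 40%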;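 note: mutant grown at 25 °C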
PfHsp90 yeast 2: reduces growth (ATP signal) of yeast expressing P. falciparum Hsp90; inhibition, % at 9.4 µM; 0.32% of 310,000 active; S. cerevisiae expressing PfHsp90, BacTiter-Glo ATP, 48 h; yeast lacking PDR1 and PDR3 efflux regulators;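 active = every replicate shows inhibition above about 80%, whatever the replicate mean, limit read from the data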
tim10-1 confirm: tim10-1 yeast growth inhibition, confirmed; shares compounds with tim10-1 inh; S. cerevisiae tim10-1 ts strain growth, BacTiter-Glo, 24 h; inhibition, % at 20 µM; 56% of 7,400 active; AID 463213;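 active = inhibition of yeast growth at or above a set limit in either of two repeat tests at 20 µM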;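 note: tim10-1 mutant grown at permissive 25 °C to find synthetic lethal compounds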
TIM10 conf: TIM10 yeast growth inhibition, confirmed; AID 463215; 63% of 4,600 active; S. cerevisiae tim10 strain growth, BacTiter-Glo luminescence, 24 h; inhibition, % at 10 µM; shares compounds with TIM10 inh;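 active = inhibition of yeast growth at or above a set limit in either of two replicates at 10 µM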; note: this counterscreen used the strain with wild-type TIM10
tim23-1 conf: confirmation of tim23-1 mutant yeast growth inhibitors; inhibition, % at 20 µM; AID 463218; S. cerevisiae tim23-1 growth, BacTiter-Glo luminescence, 24 h; 83% of 4,400 active; shares compounds with tim23-1 inh;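 active = inhibition above about 39% in either of two replicate wells at 20 µM, limit read from the data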;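 note: temperature-sensitive tim23-1 mutant grown at 25 °C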
Of the large screens only hits and unclear results are named; the others gave an inactive call (follow-up assays come after a bar, where shown). Hits are enriched below; roughly 4.1% of the tested compounds scored in any of these assays.

Cc1ccc(-n2cc(-c3ccccc3)c3c(=O)[nH]cnc32)cc1	TIM10 inh 49.3, tim23-1 inh 57.1, tim10-1 inh 47.7 | tim10-1 confirm 31.6 | TIM10 conf inactive | tim23-1 conf 42.8
C=C(C)C(=O)OC1(C(F)(F)F)Oc2cc(C)ccc2NC1=O (centres undefined)	TIM10 inh 47.7, tim23-1 inh 65.8, tim10-1 inh 55.9 (no result: PfHsp90 yeast 2) | tim10-1 confirm 52.2 | TIM10 conf 41.4 | tim23-1 conf 77.8
COc1ccc(N2CCN(c3cc(C)c4ccc(C)cc4n3)CC2)cc1	none
CCNC(=O)c1ccc(=O)n(Cc2ccc(Cl)cc2Cl)c1	none (no result: NALP1 inh)
CCOc1ccc(OCCC(=O)OCC(=O)N2CCN(S(=O)(=O)c3ccc(C)cc3)CC2)cc1	none (no result: NALP1 inh)
Cc1c(Cc2ccccc2)c(=O)oc2cc(OC(C)C(=O)NCC3CCC(C(=O)O)CC3)c(Cl)cc12 (centres undefined)	none
CCCCNC(=S)NC(=O)c1ccc(Cl)cc1Cl	tim23-1 inh 54.1, tim10-1 inh 48.7 (no result: PfHsp90 yeast 2) | tim10-1 confirm 36.5 | tim23-1 conf 52.6
NNc1nc(-c2ccccc2)cc(-c2ccccc2)n1	TIM10 inh 49, tim23-1 inh 55, tim10-1 inh 43 | tim10-1 confirm 48 | TIM10 conf inactive | tim23-1 conf 56
CCOc1cccc(CNc2ccc(O)cc2)c1OCc1ccc(Cl)cc1	tim23-1 inh 60.4, tim10-1 inh 42.6 | tim10-1 confirm 31.5 | tim23-1 conf 59.0
O=C(c1cccc(Br)c1)c1conc1C(=O)c1ccco1	TIM10 inh 43, tim23-1 inh 54, tim10-1 inh 48 | tim10-1 confirm 44 | TIM10 conf 38 | tim23-1 conf 59
CC(=O)N1CCN(C(=O)c2ccc3c(c2)OCCO3)CC1	none
O=C(/C=C/c1ccco1)NCC1COc2ccccc2O1 (centres undefined)	none
CCN(CC(=O)NCc1ccc(Cl)cc1)C(=O)c1cc(OC)cc(OC)c1	none
CC(=O)Nc1ccc(/C=C(\C#N)C(=O)NC2CCCCC2)cc1	TIM10 inh 49, tim23-1 inh 66, tim10-1 inh 46 | tim10-1 confirm 48 | TIM10 conf 56 | tim23-1 conf 62
c1cncc(-c2noc(-c3cccc4ccccc34)n2)c1	none (no result: PfHsp90 yeast 2)
Cn1c(N/N=C/c2c[nH]c3ccccc23)nc2ccccc21	none
Cc1ccc(C(=O)NCC(C)NC(=O)c2ccc(C)c(C)c2)cc1C (centres undefined)	none (no result: NALP1 inh)
O=c1[nH][nH]c(-c2ccccc2O)c1C(C[N+](=O)[O-])c1cccc(Cl)c1 (centres undefined)	TIM10 inh 48, NALP1 inh 101, tim23-1 inh 56, tim10-1 inh 44 | tim10-1 confirm 44 | TIM10 conf inactive | tim23-1 conf 55
O=C(CNC(=O)c1ccccc1)NCCCSc1ccccc1	none (no result: NALP1 inh)
O=C(NCCc1ccccn1)C1CCCN1S(=O)(=O)c1ccc(Cl)cc1 (centres undefined)	none
Brc1ccc(-c2nc(N/N=C/c3cccnc3)c3ccccc3n2)cc1	TIM10 inh 67, tim23-1 inh 81, tim10-1 inh 82 | tim10-1 confirm inactive | TIM10 conf 56 | tim23-1 conf 86
COc1ccccc1C(=O)O/N=C(\N)c1ccc(Cl)cc1	tim23-1 inh 64, tim10-1 inh 50 | tim10-1 confirm 45 | tim23-1 conf 54
COC(=O)C1=C(C(=O)OC)[C@]2([C@H]3CCCCN[C@@H](Cc4ccccc4)C(=O)N3Cc3ccccc3)C=C[C@H]1O2	none (no result: NALP1 inh)
CCOC(=O)N1CCN(S(=O)(=O)c2ccc(C(=O)N(CCN(C)C)c3nc4ccc(CC)cc4s3)cc2)CC1	none
Fc1cccc(-n2cc(-c3ccccc3)c3c(=S)nc[nH]c32)c1	tim23-1 inh 55.2, tim10-1 inh 40.3 | tim10-1 confirm 32.0 | tim23-1 conf 47.9

Screens (PubChem)
